NTMT1 inh – inhibitors of human N-terminal methyltransferase NTMT1. Q9BV86. NTMT1 MTase-Glo SAH luminescence, purified enzyme. Potency, µM (titrated, usually from 114 µM), without a hit: at the top dose activity change, negative = inhibition, usual class: inhibitors. actives 2.5% (n = 59,000). AID 1645870;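 note: plate controls were DMSO vehicle for no effect and no enzyme for full effect; nearly all actives have a fitted effect of over 65% in size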
PMP22 txn prim – modulators of PMP22 gene transcription in S16 Schwann cells; S16 Pmp22-F2sN Schwann cells, FLuc/NLuc coincidence luminescence, 24 h; Potency, µM (doses to about 57.5 µM), for the others: top-dose activity change, negative = inhibition, most hits filed as inhibitors; actives 2% (n = 43,000); AID 1508649; active = clear falling dose curves in both reporters; inconclusive = both reporters move, but less clearly or upward; inactive = either reporter flat; the % is the NLuc reporter signal; note: % is set by controls: 0 for no effect and ±100 for the full control effect
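Rat S16 Pmp22-F2sN cells, 500-1,000/well in phenol red-free DMEM + 10% FBS, compound-treated 24 h (37C, 5% CO2). Luminescence: FLuc read, Stop&Glo added, NLuc read.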
S16 viability – cytotoxicity in S16 Pmp22-F2sN Schwann cells. AID 1508642. S16 Pmp22-F2sN Schwann cells (luciferase reporters placed in the Pmp22 gene) viability, CellTiter-Glo, 24 h. Potency, µM (highest dose often 57.5 µM), without a hit: top-dose activity change, negative = cytotoxicity, hits mostly cytotoxic. actives 0.48% (n = 43,000); note: % is set by controls: 0 for no effect and ±100 for the full control effect; nearly all actives have a fitted effect of over 65% in size
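Rat S16 Schwann reporter line, 24 h treatment with library compounds delivered at 23 nL per well. Cell viability by CellTiter-Glo luminescence.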
pS6 MEF inh – reduces mTORC1 signaling in Tsc2 and p53 null MEF cells; Tsc2-/- p53-/- MEF, phospho-rpS6 immunofluorescence/PI, 24 h; Potency, µM (doses to about 38.3 µM), inactives show at the top dose activity change, negative = inhibition, most hits filed as inhibitors; actives 0.78% (n = 44,000); AID 493208;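 note: plate controls were DMSO for no effect and rapamycin for full effect; nearly all actives have a fitted effect of over 50% in size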
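Readout is phospho-S6 Alexa 488 signal normalized to PI per well, reported as % active cells with thresholds set from rapamycin (7.5 nM) and DMSO controls. Cells: Tsc2-/-, p53-/- MEFs, 24 hrs compound at 37 C; PI cell number serves as viability.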
GALC G270D up – raises human GALC G270D mutant activity in cells; 145M-Twi-hGALC-G270D cells, HMU-beta-Gal fluorescence, 48 h; actives 0.1% (n = 45,000); AID 1159614; P54803; Potency, µM (titrated, usually from 57.5 µM), actives largely listed as activators; note: 0% is about no effect; nearly all actives have a fitted effect of over 65% in size
Target sequence (P54803 whole entry G286D): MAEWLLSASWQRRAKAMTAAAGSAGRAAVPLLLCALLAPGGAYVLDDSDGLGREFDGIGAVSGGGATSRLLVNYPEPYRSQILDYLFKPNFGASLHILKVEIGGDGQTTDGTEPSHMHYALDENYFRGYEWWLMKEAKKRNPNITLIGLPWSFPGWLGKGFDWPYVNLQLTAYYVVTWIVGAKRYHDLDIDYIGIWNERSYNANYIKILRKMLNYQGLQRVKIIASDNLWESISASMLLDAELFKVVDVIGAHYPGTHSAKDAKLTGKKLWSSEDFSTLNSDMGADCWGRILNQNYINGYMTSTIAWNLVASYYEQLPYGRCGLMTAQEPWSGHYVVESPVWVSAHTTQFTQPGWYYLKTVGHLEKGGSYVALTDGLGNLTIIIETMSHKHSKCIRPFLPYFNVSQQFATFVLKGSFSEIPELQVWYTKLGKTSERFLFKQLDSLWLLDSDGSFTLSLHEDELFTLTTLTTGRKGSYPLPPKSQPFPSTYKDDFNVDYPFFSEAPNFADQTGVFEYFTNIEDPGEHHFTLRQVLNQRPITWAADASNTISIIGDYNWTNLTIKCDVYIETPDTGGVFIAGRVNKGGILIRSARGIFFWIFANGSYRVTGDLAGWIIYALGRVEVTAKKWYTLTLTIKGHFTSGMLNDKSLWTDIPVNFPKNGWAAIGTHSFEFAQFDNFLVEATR
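qHTS, 1536-well; 145M-Twi-hGALC-G270D cells (WT line also made) in DMEM/F12 + 10% FBS; compound incubation on live cells; HMU-β-gal 0.1 mM final, pH 5.2, NaTC; carbonate stop; fluorescence increase = enhanced residual activity.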
SKOV3 invasion – ovarian cancer metastasis inhibition, 3D TME model. actives 0.1% (n = 46,000). AID 1963576. Potency, µM (titrated, usually from 45.8 µM), inactives show top-dose activity change, negative = inhibition, usual class: inhibitors. SKOV3ip1-GFP adhesion/invasion on 3D omental model, fluorescence;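 note: plate controls were DMSO wells for no effect and tomatine positive control wells for full effect; nearly all actives have a fitted effect of over 65% in size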
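Adhesion/invasion was scored as fixed GFP-labeled SKOV3ip1 cell counts (488/509 nm), normalized to DMSO and tomatine controls. Cancer cells in serum-free medium, with four compound doses (0.36-46 umol/L), sat 2 hr at RT then 16 hr at 37 C on a 48 hr fibroblast/mesothelial/ECM culture.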
* marks the source's active call; other numbers are inactive results; i = inactive; u = inconclusive; x = no result given; ! = not confirmed by another sample; [ ] = dose if it differs, or a comment. A selection: hits, their analogues and other compounds. The true share with any hit is near 3.6%. Unless noted, calls come from the whole dose curve; as a rule, active = well fitted curve in the direction sought with a large enough effect; inconclusive = small, poorly fitted or top-dose-only effect, or another doubt; inactive = no such curve, though single readings can be large; an effect the other way counts as inactive or inconclusive. Potency is the fitted concentration of half-maximal effect.

SMILES	NTMT1 inh	PMP22 txn prim	S16 viability	pS6 MEF inh	GALC G270D up	SKOV3 invasion
Cc1ccc(OCCn2c(CCNC(=O)Cc3ccccc3F)nc3ccccc32)cc1	-18%[57.5 µM]	x	x	x	x	x
CCn1c(=O)c(-c2ccc(Cl)cc2Cl)cc2cnc(Nc3ccc(N4CCNCC4)c(F)c3)nc21	50µM*!	x	x	x	x	x
O=C(NCCCN1CCNCC1)c1cccc(-c2cc(O)c3ncccc3c2)c1	-20%	x	x	x	x	x
Nc1nccn2c(C3CCC(C(=O)O)CC3)nc(-c3cc4cccc(Cl)c4[nH]3)c12 (stereo not given)	35µM*!	x	x	x	x	x
C=C(C(=O)O)C1CC(O)C2(C)CCCC(C)(O)C2C1 (stereo not given)	-4%[57.5 µM]	x	x	x	x	x
O=C(OCC1=C[C@@H](O)[C@@H]2C=CO[C@@H](O[C@@H]3O[C@H](CO)[C@@H](O)[C@H](O)[C@H]3O)[C@H]12)c1ccc(O)cc1	-6%[29.8 µM]	x	x	x	x	x
CCCCNC(=O)c1ccc2c(c1)N=C(CC)c1ccccc1S2	21%	12µM*	u	u	i	6%
CCOc1ccc(/C=C/C(=O)Nc2ccc3nc(N(CC)CC)cc(C)c3c2)cc1OC	-5%	u	u	13µM*	i	u
COc1ccc(S(=O)(=O)N(C(=O)c2ccncc2)c2ccc3oc(C)c(C(C)=O)c3c2)cc1	-2%	13µM*	u	18µM*	i	u
COc1ccc2c(c1)c(C1=C(c3c[nH]c4ccccc34)C(=O)NC1=O)cn2CCCN(C)C	14µM*	x	x	x	x	-10%
COc1ccc(C(=O)Nc2ccc(N3CCOCC3)c(C(F)(F)F)c2)cc1OC	-30%	u	-10%	-26%	i	-19%
CC(C)=CCC/C(C)=C/CC/C(C)=C/CSc1ccccc1C(=O)O	50µM*	x	x	x	x	x
CCOc1ccc(-n2nc3ccc(NC(=O)c4ccc(-c5cccc(Cl)c5)o4)cc3n2)cc1	79µM*	u	u	12µM*	i	15%
CCc1ccc(Nc2ncnc3sc4c(c23)CCCC4)cc1	-6%	u	5%	1%	i	-28%
COc1cc2ncnc(Nc3ccc(Oc4ccccc4)cc3)c2cc1OC	5%[57.5 µM]	x	x	x	x	x
O=C1NC(=O)/C(=C/c2cccn2-c2ccc(P(=O)(O)O)cc2)N1	-4%	x	x	x	x	x
Cc1cc(C)c(NC(=O)Cn2c(=O)n(Cc3ccc(C(=O)NCc4ccco4)cc3)c(=O)c3sccc32)c(C)c1	50µM*	u	-6%	-6%	i	-2%
Cc1nnc(NC(=O)c2nc(S(=O)(=O)Cc3ccccc3)ncc2Cl)s1	6%	13µM*	5µM*	u	i	u
CC(=NNC(=O)c1cccc(S(=O)(=O)N2CCOCC2)c1)c1cc(Cl)ccc1O	6%	x	x	x	x	x
CCN1CCc2nc3sc(C(=O)Nc4cccc(Cl)c4C)c(N)c3cc2C1	u	12µM*	u	u	i	-6%
CN1CCc2cccc3c2[C@H]1Cc1ccc(O)c(O)c1-3	22µM*	x	x	x	i	x
CNCc1ccccc1	56µM*	x	x	x	i	x
COc1cc(O)c(C(CC(=O)N2C[C@H](C)C[C@H](C)C2)c2ccc3c(c2)OCO3)c(OC)c1 (stereo not given in full)	-6%[228 µM]	x	x	x	x	x
Nc1cccc(-c2cc3c(Oc4cccc(O)c4)ncnc3[nH]2)c1	22µM*!	x	x	x	x	u
COC(=O)c1ccc(N2CCN(C)CC2)c(NC(=O)c2cccc(OC)c2)c1	24%[57.5 µM]	x	x	x	x	x
SMILES	NTMT1 inh	PMP22 txn prim	S16 viability	pS6 MEF inh	GALC G270D up	SKOV3 invasion
CN(C)c1ccc2cc(C(=O)N[C@@H](CCCN=C(N)CCl)C(=O)NCc3ccccc3)ccc2c1	5.6µM*	x	x	x	x	u
Cc1ccc(CN(C(=O)c2ccc(C(C)(C)C)cc2)c2ccccn2)o1	-13%	u	11%	u	i	1%
COc1ccc2nc(NC(=O)c3nc(S(=O)(=O)Cc4ccccc4)ncc3Cl)sc2c1	9%	3µM*	5.6µM*	9.3µM*	i	u
Cc1cc(C)cc(-c2cnc3cc(Cl)c(-c4cccc(O)c4)cc3c2OCCCN)c1	-9%[57.5 µM]	x	x	x	x	x
COc1ccc(NC(=O)CCCS(=O)(=O)c2nc(-c3ccccc3OC)cc(C(F)(F)F)n2)c(OC)c1	3%	-21%	25%	u	i	6%
CC(=O)N1c2ccc(-c3ccc(C(=O)O)cc3)cc2[C@H](Nc2ccc(Cl)cc2)C[C@@H]1C	-1%	x	x	x	x	x
CCc1ccccc1-n1c(N)c(C(=O)OC)c2nc3ccccc3nc21	-4%	-25%	-8%	0%	25µM*	-2%
CC1(C)Cc2c(sc(NC(=S)NC(=O)c3ccccc3)c2C(=O)O)CO1	79µM*!	x	x	x	x	0%
CCc1c(C)sc2c1CCN(Cc1cccc(OC)c1)C2c1ccccc1 (stereo not given)	-24%	9.5µM*	u	1%	i	8%
Nc1ncnc2c1ncn2[C@@H]1O[C@H](CN[S+](=O)([O-])NC(=O)c2cccc(-c3noc(-c4ccccc4F)n3)c2)[C@@H](O)[C@H]1O	0.89µM*	x	x	x	x	x
CCOC(=O)c1c(C)[nH]c(C)c1S(=O)(=O)N1CCN(c2cccc(C(F)(F)F)c2)CC1	-6%	u	u	-3%	1.1µM*	-8%
C=C1C(=O)O[C@@H]2C[C@]3(C)[C@@H](CCC(C)O)[C@@H]3C[C@H]12 (stereo not given in full)	-2%[57.5 µM]	x	x	x	x	x
COC(=O)c1ccccc1NC(=O)c1nc(S(=O)(=O)Cc2ccccc2F)ncc1Cl	6%	u	8%	-4%	i	4%
CN(C)C1CCN(Cc2cc(COCc3ccccc3)c3cccnc3c2O)C1 (stereo not given)	-1%	x	x	x	x	x
Cn1ncc(Cl)c1C1N=C(Nc2nc3ccccc3o2)NC2=C1C(=O)CCC2 (stereo not given)	3%	x	x	x	x	x
Cc1ccc(Nc2nnc(-c3ccc([N+](=O)[O-])cc3)o2)cc1Cl	-2%[57.5 µM]	x	x	x	x	x
CCN(Cc1ccccc1)C(=O)c1cc2c(=O)[nH]c3ccc(C)cc3c2s1	89µM*	-15%	-1%	-4%	i	-1%
CCCCN(C)C(=O)Cn1nc(-c2ccc(C(C)(C)C)cc2)ccc1=O	-1%	x	x	x	x	x
CC1=CC(=O)CC(C)(C)C1CCC(C)OC1OC(COC(=O)c2cc(O)c(O)c(O)c2)C(O)C(O)C1O (stereo not given)	-4%[29.8 µM]	x	x	x	x	x
Clc1ccc(C(c2ccc(Cl)cc2)n2cc[n+](CC(OCc3ccc(Cl)cc3Cl)c3ccc(Cl)cc3Cl)c2)cc1 (stereo not given)	30µM*	x	x	x	x	u

Screening data: PubChem, National Center for Advancing Translational Sciences (NCATS)
